Pf growth 48h: P. falciparum growth inhibition at 48 hours (one generation). Potency, µM (series often up to 28.7 µM), actives largely listed as inhibitors. 310,000 tested, 5.9% active. P. falciparum luciferase growth in erythrocytes, 48 h
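Here the parasites carry a stable luciferase gene and grow inside erythrocytes in Albumax-based RPMI medium with compound for one erythrocytic cycle. Activity is scored as loss of luminescent signal.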
Pf growth 96h: P. falciparum growth inhibition at 96 hours. 320,000 tested, 6.9% active. AID 504834. Potency, µM (titrated, usually from 28.7 µM), usual class: inhibitors. P. falciparum luciferase reporter growth, 96 h
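Plates of compound plus infected erythrocytes (2% hematocrit, 0.05% parasitemia final) incubate 96 hours, 37 C, 5% CO2. Detection reagent added; reduced luminescence from the parasites' luciferase reporter flags inhibition.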
SARS PLpro yeast: blocks SARS-CoV papain-like protease in a yeast assay | S. cerevisiae expressing SARS-CoV PLpro, growth rescue | Potency, µM (series often up to 32.9 µM), actives largely listed as activators | 330,000 tested, 0.19% active; calls by dose curve; further: nearly all actives have a fitted effect of over 55% in size
HCMV antiviral: blocks human cytomegalovirus replication; 410,000 tested, 4.5% active; activity change, negative = inhibition, % at 57.5 µM; AID 1259415; HFF cells, HCMV-luciferase reporter, 72 h; stronger effect = lower value; in the data active means activity change below about -60%; inconclusive means no clear call, values can overlap the other calls; inactive means above about -39%
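Human foreskin fibroblasts infected with luciferase-reporter HCMV at MOI 1 PFU/cell, compounds at two doses. Luciferase measured 72 h post infection; normalized to buffer-only basal and Salinomycin (10uM) controls.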
Sm TGR inh: S. mansoni TGR enzyme inhibition | Potency, µM (titrated, usually from 114 µM), hits mostly inhibitors | Q962Y6 | AID 485364 | 360,000 tested, 3% active | purified TGR, DTNB reduction, TNB absorbance 405 nm; further: nearly all actives have a fitted effect of over 60% in size
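Kinetic colorimetric format: TGR-catalysed, NADPH-driven DTNB reduction monitored via TNB absorbance. Enzyme dispensed at 20 nM; compound exposure 15 min at room temperature before reaction start.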
HCV inhibitor: blocks hepatitis C virus; AID 651820; Potency, µM (doses to about 41.8 µM), hits mostly inhibitors; Huh7.5.1 HCVcc-Cre infection, luciferase reporter, 44 h; 340,000 tested, 3.4% active
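Cells (1,000/well) were plated 4 h before compound, then infected with HCVcc-Cre virus (~0.5 moi). After 44 h further culture, infection was read as luciferase luminescence following a 15 min substrate incubation at room temperature.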
Hits are given with their value. A selection: hits, their analogues and other compounds. The true share with any hit is near 15%. Unless noted, the call rests on the fitted dose curve; in most records, active means well fitted curve in the direction sought with a large enough effect; inconclusive means small, poorly fitted or top-dose-only effect, or another doubt; inactive means no such curve, though single readings can be large; an effect the other way counts as inactive or inconclusive.

Screening NNC(=O)Nc1cccc(C(F)(F)F)c1 returned Pf growth 48h inactive, Pf growth 96h inconclusive, SARS PLpro yeast inactive, HCMV antiviral inactive, Sm TGR inh inactive and HCV inhibitor inactive.
`O=S(=O)(c1ccc(SCCOc2ccc(Cl)cc2)nc1)N1CCCC1` gave Pf growth 48h 13µM, Pf growth 96h inconclusive, SARS PLpro yeast inactive, HCMV antiviral inactive, Sm TGR inh inactive and HCV inhibitor inconclusive.
C=CCN=C(CC)C1=C(O)CCCC1=O was read as Pf growth 48h inactive, Pf growth 96h inactive, SARS PLpro yeast inactive, HCMV antiviral -66.9, Sm TGR inh inactive and HCV inhibitor inactive.
O=C(NC1CCCC1)c1ccccc1OCc1ccccc1 was read as Pf growth 48h inactive, Pf growth 96h inactive, SARS PLpro yeast inactive, HCMV antiviral inconclusive, Sm TGR inh inactive and HCV inhibitor 7.94µM.
COCC(C)n1c(-c2ccc3c(c2)NC(=O)CO3)csc1=Nc1ccc(OC(F)F)cc1 (stereo unspecified) was read as Pf growth 96h inconclusive, SARS PLpro yeast inactive, HCMV antiviral -88.2, Sm TGR inh inactive and HCV inhibitor 10µM.
Screening COC(=O)c1ccccc1NC(=O)C1CC(=O)N(c2ccc(F)cc2)C1 (stereo unspecified) returned Pf growth 48h inconclusive, SARS PLpro yeast inactive, HCMV antiviral inactive, Sm TGR inh inactive and HCV inhibitor inactive.
For CCC(C)SCc1nc2ccccc2[nH]1 (stereo unspecified) the results were Pf growth 48h inactive, Pf growth 96h inconclusive, SARS PLpro yeast inactive, HCMV antiviral -62.7, Sm TGR inh inactive and HCV inhibitor inactive.
Screening COc1cc(CNCc2ccc(OC)c(OC)c2OC)cc(OC)c1 returned Pf growth 48h inactive, Pf growth 96h inactive, SARS PLpro yeast inactive, HCMV antiviral inactive, Sm TGR inh inactive and HCV inhibitor 10µM.
`O=C1c2cccc(O)c2C(=O)c2c(O)cc(CO)cc21` gave HCV inhibitor inactive.
Screening CCOC(=O)c1c(S(=O)(=O)NCCc2ccc(OC)c(OC)c2)c(C)n(C)c1C returned Pf growth 48h inactive, Pf growth 96h inconclusive, SARS PLpro yeast inactive, HCMV antiviral inactive, Sm TGR inh inactive and HCV inhibitor inactive.
For COc1ccc(OC)c(NC(=O)c2c(N3CCCC3=O)c3cc(OC)ccc3n2C)c1 the results were HCMV antiviral inactive and Sm TGR inh inactive.
`CC1(C)NC(=O)N(CC(O)COc2ccccc2C(=O)Nc2ccccc2)C1=O` (stereo unspecified) gave Pf growth 48h inactive, Pf growth 96h 13.1µM, SARS PLpro yeast inactive, HCMV antiviral inactive, Sm TGR inh inactive and HCV inhibitor inactive.
S=C(NCC1CCCO1)c1ccc(Br)cc1 (stereo unspecified) was read as Pf growth 48h inactive, Pf growth 96h inactive, SARS PLpro yeast inactive, HCMV antiviral inactive, Sm TGR inh inactive and HCV inhibitor inactive.
`Cc1ccc(-c2cn(CCC(=O)O)c(=O)cn2)cc1` gave HCMV antiviral inactive.
`O=C(Nc1cccc(F)c1)C1CCCN(S(=O)(=O)c2cnc[nH]2)C1` (stereo unspecified) gave Pf growth 48h inactive, Pf growth 96h 9.3µM, SARS PLpro yeast inactive, HCMV antiviral -62, Sm TGR inh inactive and HCV inhibitor inactive.
Screening Cc1c(N/C=C(\Cl)C(=O)C(F)(F)F)c(=O)n(-c2ccccc2)n1C returned Pf growth 48h inconclusive, Pf growth 96h inactive, SARS PLpro yeast inactive, HCMV antiviral inactive, Sm TGR inh 14.1µM and HCV inhibitor inactive.
`COc1ccc(C(=O)c2sc(Nc3ccccc3F)nc2N)cc1` gave Pf growth 96h inactive, SARS PLpro yeast inactive, HCMV antiviral inactive, Sm TGR inh inactive and HCV inhibitor inconclusive.
`Cc1ccc(Cl)cc1N1CCN(C(=O)Cn2ncn3cccc3c2=O)CC1` gave Pf growth 48h inactive, Pf growth 96h inactive, SARS PLpro yeast inconclusive, HCMV antiviral -76, Sm TGR inh inactive and HCV inhibitor inactive.
`O=C(CCCc1nc(-c2ccc(Cl)cc2)no1)N1CCOCC1` gave Pf growth 48h inactive, Pf growth 96h inconclusive, SARS PLpro yeast inactive, HCMV antiviral inconclusive, Sm TGR inh inactive and HCV inhibitor inconclusive.
COCC(=O)N(c1c(C)cccc1C)C(C)C(=O)OC (stereo unspecified) was read as Pf growth 48h inactive and Pf growth 96h inactive.
N=C(SC1CC(=O)N(c2ccc(F)cc2)C1=O)N1N=C(c2ccccc2)CC1c1ccccc1 (stereo unspecified) was read as Pf growth 48h 2.1µM, Pf growth 96h inactive, SARS PLpro yeast inactive, HCMV antiviral inactive, Sm TGR inh inactive and HCV inhibitor inactive.
For COC(=O)C1=CN(CC2CCCO2)C=C(C(=O)OC)C1c1ccccc1C(F)(F)F (stereo unspecified) the results were Pf growth 48h inconclusive, Pf growth 96h inconclusive, SARS PLpro yeast inactive, HCMV antiviral inactive, Sm TGR inh inactive and HCV inhibitor inactive.
COc1ccc(N2C(=O)CC(N3CCCC4CCCCC43)C2=O)cc1 (stereo unspecified) was read as Pf growth 48h inactive, Pf growth 96h inactive, SARS PLpro yeast inactive, HCMV antiviral inactive, Sm TGR inh 11µM and HCV inhibitor inactive.
Screening Cc1cc(Nc2ccccc2C(=O)O)n2ncnc2n1 returned HCMV antiviral inactive.
Screening Cc1ccc(N=C2N=C(N)c3ccccc32)cc1C returned HCMV antiviral -62.7 and HCV inhibitor inconclusive.
Cc1ccc(-c2nsc3c(N4CCC(C(N)=O)CC4)ncnc23)cc1 was read as Pf growth 48h inactive, Pf growth 96h inconclusive, SARS PLpro yeast inactive, HCMV antiviral inactive, Sm TGR inh inactive and HCV inhibitor inactive.
Cc1cc(OC2CCCCC2)nc(NCc2ccccc2)n1 was read as Pf growth 48h inconclusive, Pf growth 96h 5.2µM, SARS PLpro yeast inactive, HCMV antiviral inactive, Sm TGR inh inactive and HCV inhibitor inactive.
